# The campaign covered roughly 310,000 compounds. About 1,900 (0.61%) were called active.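 Rule for the calls: active = plate-corrected calcium response at least 3 library SD above typical, normal starting fluorescence, not activating the receptor alone; inactive = the rest.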 The full list was thinned out, with actives kept by preference.
# Molecular target: Mas-related G-protein coupled receptor member X1 (Homo sapiens) (UniProt Q96LB2)
# Experiment: positive allosteric modulators of MrgX1, primary screen, HEK293 cells, Fluo-4 calcium flux (AID 588675);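 note: compound read alongside a low EC10 to EC30 dose of BAM8-22 agonist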;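 for B-score: peak minus trough fluorescence over baseline measured at the second addition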
# Details: MrgX1-HEK293, Fluo-4 calcium flux, FDSS, at 10 µM; active compounds read high
# Sequence of Mas-related G-protein coupled receptor member X1 (Homo sapiens) (Q96LB2 whole entry, looked up): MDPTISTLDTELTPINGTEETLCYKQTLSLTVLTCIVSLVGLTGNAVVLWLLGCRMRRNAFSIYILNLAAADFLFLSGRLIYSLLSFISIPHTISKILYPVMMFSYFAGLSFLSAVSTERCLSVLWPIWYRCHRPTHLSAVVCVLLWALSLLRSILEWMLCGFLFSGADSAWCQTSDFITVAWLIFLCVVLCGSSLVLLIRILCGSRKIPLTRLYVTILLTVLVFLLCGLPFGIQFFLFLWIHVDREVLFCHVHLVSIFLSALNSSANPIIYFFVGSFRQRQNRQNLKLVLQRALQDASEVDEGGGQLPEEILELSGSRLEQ
row,Structure (SMILES),B-score
1,COc1ccc(Nc2ncnc3ccc(Br)cc23)c(OC)c1,inactive
2,Cc1ccc(CNS(=O)(=O)c2ccc3c(c2)N(C)CCO3)cc1,inactive
3,Nc1nc(SC23CC4CC(CC(C4)C2)C3)ns1,inactive
4,COC(=O)Cc1[nH]n(-c2nc3ccccc3s2)c(=O)c1C(C)=Nc1ccc(OC)cc1,inactive
5,CCN(CC(=O)Nc1c(F)cccc1F)C(=O)c1ccc(Sc2nncn2C)c([N+](=O)[O-])c1,inactive
6,CCOc1ccc(OCC)c(NC(=O)CSc2nnc(Cn3cnc4ccccc43)n2C)c1,inactive
7,Cc1ccc(-c2nn(C(C)(C)C)c3ncnc(N)c23)cc1,inactive
8,O=C(COC(=O)c1ccccc1Br)Nc1nnc(-c2ccccc2)o1,inactive
9,CCOc1ccccc1NS(=O)(=O)c1c[nH]c(C(=O)OC)c1,inactive
10,Cc1ccc(OC(=O)c2cc3ccccc3o2)cc1,6.5 (active)
11,COC(=O)c1c(NC(=O)CCN2CCOCC2)sc2c1CCCC2,inactive
12,N#C/C=C(/c1ccc(F)cc1)N1CCOCC1,inactive
13,COc1cccc(OC)c1C(=O)OCC(=O)/C(C#N)=C(\C)N,inactive
14,CC(C)(C)c1ccc(Oc2ccc(N)cc2)cc1,inactive
15,COc1ccc(/C(C)=N/NC(=O)CCC(=O)Nc2ccc(Cl)cc2Cl)c(OC)c1,inactive
16,Cc1oc2cc([N+](=O)[O-])c(O)c([N+](=O)[O-])c2c1C(=O)c1ccc(Br)cc1,inactive
17,O=C(O)C1=CCCN(CCON=C(c2ccccc2)c2ccccc2)C1,inactive
18,O=C1c2ccccc2C(=O)C1c1ccccc1F,inactive
19,Nc1ccc(Oc2ccc(Cl)cc2)cc1,6.95 (active)
20,COC(=O)C1=C(C)NC2=C(C(=O)c3ccccc32)C1c1ccc(-c2ccc(C(=O)O)cc2)o1 (centres undefined),16.1 (active)
21,Cc1ccc(C)c(-c2nnc(NC(=O)CS(=O)(=O)c3ccccc3)o2)c1,inactive
22,CCOc1ccc2[nH]c(=O)c(CN(CCCO)S(=O)(=O)c3ccc(F)cc3)cc2c1,inactive
23,COc1ccc(CCNS(=O)(=O)c2cccc3cccnc23)cc1OC,inactive
24,COCC(=O)Nc1c(I)c(C(=O)NCC(O)CO)c(I)c(C(=O)N(C)CC(O)CO)c1I (centres undefined),inactive
25,Cc1ccc2c(c1)c1ncnc(N3CCc4ccccc4C3)c1n2C,8.06 (active)
26,Cc1nc(-c2ccccc2)cn2c1nc1ccccc12,inactive
27,CCOC(=O)Cc1csc(NC(=O)CN(C)S(=O)(=O)c2ccc3c(c2)CCC(=O)N3)n1,inactive

row,Structure (SMILES),B-score
1,CN(c1ccccc1)S(=O)(=O)c1ccc(NC(=O)COc2ccccc2)cc1,inactive
2,COCCCN(C(=O)CSCc1ccc(C)cc1)c1c(N)n(Cc2ccccc2)c(=O)[nH]c1=O,inactive
3,CCC(=O)Nc1nc(C)c(C(=O)Nc2cccc(Cl)c2)s1,inactive
4,CC(C)(C)NC(=O)CSc1nnc(NC(=O)CCc2ccccc2)s1,inactive
5,O=C(NCC(=O)N1CCCC(C(F)(F)F)C1)c1ccccc1F (centres undefined),inactive
6,CCC(C)CCN1CCN=C1N(C)C (centres undefined),inactive
7,CCC1(CC)Cc2ccccc2-c2nc3ccccc3c(=O)n21,inactive
8,O=S(=O)(Nc1ccc(Oc2ncccn2)c(Cl)c1)c1ccc(F)cc1,inactive
9,CCS(=O)(=O)C1=NSC2=NC(=O)/C(=C\c3cc(C)n(-c4cccc(OC)c4)c3C)C(=N)N21,10.5 (active)
10,CC1=C(C(=O)Nc2cc(C)ccn2)C(c2cnn(C)c2)C2=C(CC(c3ccccc3)CC2=O)N1 (centres undefined),inactive
11,CCOc1ccc(NC(=O)N2CC=C(n3c(=O)[nH]c4ccccc43)CC2)cc1,7.16 (active)
12,CC(=O)N1c2ccc(S(=O)(=O)N3CCCC(C(=O)Nc4cccc(F)c4)C3)cc2CC1C (centres undefined),inactive
13,O=C(Oc1ccc(C(=S)N2CCOCC2)cc1)c1ccc(F)cc1,12.3 (active)
14,COc1ccc(CCNC(=O)C(Sc2ccccn2)c2ccccc2)cc1OC (centres undefined),8.72 (active)
15,FC(F)(F)c1ccc2nnc(-c3c(Cl)cccc3Cl)n2c1,inactive
16,CC(C)C(=O)NCC(c1cccs1)S(=O)(=O)c1ccc(F)cc1 (centres undefined),inactive
17,CC(=O)Nc1ccc(S(=O)(=O)N(C)c2nc3ccccc3nc2Cl)cc1,inactive
18,COc1cccc2c(C)c(C(=O)O)[nH]c12,inactive
19,O=C(NC1C2CC3CC(C2)CC1C3)c1ccc(N2CCNCC2)c([N+](=O)[O-])c1 (centres undefined),inactive
20,COc1ccc(C(=O)NCc2nnc(SCC(=O)Nc3cccc(OC)c3)o2)cc1,inactive
21,Cc1nccn1CCC1CCCCN1C(=O)CCc1nnc(-c2ccsc2)o1 (centres undefined),inactive
22,CC1CCN(c2ccc(-c3ccc(NC(=O)c4ccco4)cc3)nn2)CC1,inactive
23,Cc1cc(Nc2ccc(Br)cc2)nc2ccccc12,inactive
24,CC1=C(C/C=C(\C)CCCC(C)CCCC(C)CCCC(C)C)C(=O)c2ccccc2C1=O (centres undefined),inactive
25,OCCn1c(-c2ccccc2)csc1=Nc1ccccc1,14.7 (active)
26,Cc1cccc(Cn2cnc3c(N)c(C)c(C)cc32)c1,9.78 (active)
27,C/C(=N\Nc1ncc(Cl)cc1Cl)c1cccs1,8.26 (active)
